Measurements: PubChem BioAssay
For some assays here: Results with a measured potency or affinity are listed apart. Active and inactive are the calls of the source. Unless noted, cut-off not given; nearly all actives show IC50 up to about 0.91 µM.

What follows are compounds tested against Protein kinase 7 (PK7), Plasmodium falciparum 3D7 (PF3D7_0213400) (UniProt Q7YTF7) (assay: inhibition of Plasmodium PK7 catalytic activity – biochemical, TCAMS antimalarial set, Kinase-Glo luminescence (AID 1159587; call rule not given here)). Details: recombinant PfPK7, Kinase-Glo ATP depletion luminescence.
Chain of Protein kinase 7 (PK7), Plasmodium falciparum 3D7 (PF3D7_0213400) (Q7YTF7 1-343): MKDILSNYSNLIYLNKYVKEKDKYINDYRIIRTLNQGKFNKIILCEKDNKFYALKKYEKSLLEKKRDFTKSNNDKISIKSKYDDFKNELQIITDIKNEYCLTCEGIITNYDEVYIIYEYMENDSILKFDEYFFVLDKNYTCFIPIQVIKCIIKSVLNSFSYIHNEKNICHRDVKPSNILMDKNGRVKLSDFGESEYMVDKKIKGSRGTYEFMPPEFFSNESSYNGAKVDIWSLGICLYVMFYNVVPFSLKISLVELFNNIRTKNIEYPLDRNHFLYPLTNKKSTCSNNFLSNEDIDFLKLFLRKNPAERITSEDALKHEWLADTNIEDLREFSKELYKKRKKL

Compound | outcome
CCCCC(NCC)c1ccc(OCCOc2ccc(C(CCCC)NCC)cc2)cc1 (stereo not given) | inactive
CC(C)(C)c1ccc(CN2CCCCC(NC(=O)c3cc(-c4ccccc4Cl)cs3)C2)cc1 (stereo not given) | inactive
CN(C)Cc1cccc(-c2ccc(NC(=O)c3ccc4c(=O)n(CC5CCCO5)cnc4c3)cc2)c1 (stereo not given) | inactive
CC1CCN(CC[C@H]2CCCN2S(=O)(=O)c2cccc(NC(=O)c3ccc(-c4ccc(Cl)cc4)o3)c2)CC1 | inactive
CCOC(=O)C1=C(C)NC2=C(C(=O)CC(C)(C)C2)C1c1ccc(Cl)cc1 (stereo not given) | inactive
CCn1cnc2c(N3CCCS3(=O)=O)cc(C(=O)N[C@@H](Cc3ccccc3)[C@H](O)CNC(C)(C)c3cccc(C(F)(F)F)c3)cc21 | inactive
Cc1ccc2[nH]c(C3CCCNC3)c(-c3ccncc3)c2c1 (stereo not given) | inactive
COC(=O)[C@@H](NC(=O)[C@H](CC(C)C)Nc1ccc(C#N)c2ccccc12)c1ccc(O)cc1 | inactive
CCC(C)Oc1ccc(CCCON2C(N)=NC(N)=NC2(C)C)cc1 (stereo not given) | inactive
C[C@H]1CN(Cc2cccc(-c3cc(CNC(=O)c4cccc(CN5CCN(CCOc6ccccc6)CC5)c4)ccc3F)c2)CCN1 | inactive
O=C1CCCN1CCCNCc1cccc(-c2ccc(-c3nc4ccccc4[nH]3)s2)c1 | inactive
CC(=O)N[C@H](C(=O)Nc1cccc(-c2ccc(-c3nc4c(C)cccc4[nH]3)s2)c1)C(C)C | inactive
O=C(Cc1cccc(Cl)c1)Nc1cccc(-c2c[nH]c3nc(Nc4cccc(O)c4)ncc23)c1 | inactive
CC(C)CNC(=O)c1cncc(-c2ccc(CN3CCC(N4CCCC4)CC3)cc2)c1 | inactive
O=C(Nc1ccccc1Cc1ccccc1)c1ccccc1C(F)(F)F | inactive
CC(C)CCN1CCC(Oc2ccc(NC(=O)c3cccs3)cc2Cl)CC1 | inactive
CNC(=O)c1cnc(Nc2ccc(N3CCN(C)CC3)c(C)c2)nc1NC | inactive
O=C(Nc1ccc(N2CCNCC2)nc1)c1oc(-c2ccccc2)nc1C(F)(F)F | inactive
Cc1ccc2nc(C)cc(NN=Cc3ccc([N+](=O)[O-])cc3)c2c1 | inactive
CN1CCN(CCCN(Cc2csc(-c3ccc(CNCc4ccccc4)cc3)n2)C(=O)Nc2ccc3ccccc3c2)CC1 | inactive

Compound | outcome
CCOc1ccccc1N1CCN(CCCNC(=O)/C(=C/C=C/c2cc3cc(Cl)c(Cl)cc3[nH]2)OC)CC1 | inactive
CC(O)C1CCCCN1C(=O)c1cccc(-c2cccc(-c3nc4ccc(F)cc4[nH]3)c2)c1 (stereo not given) | inactive
COc1cc(CN2CCC(NC(=O)[C@H](Cc3ccccc3)NC(=O)Nc3ccc(Oc4ccccc4)cc3)C2)ccc1O (stereo not given in full) | inactive
COc1ccc(CNC2CCCC2)cc1-c1ccc(S(=O)(=O)NCCN2CCCC2)s1 | inactive
CS(=O)(=O)CCOCc1ccc(-c2ccc3ncnc(Nc4ccc(OCc5cccc(F)c5)c(Cl)c4)c3c2)o1 | inactive
Oc1ccc(Nc2ccnc3cc(Cl)ccc23)cc1 | inactive
CC[C@H]1CN(Cc2cccc(O)c2)CC[C@H]1CCCc1ccnc2ccc(O)cc12 | inactive
COc1ccc(Nc2nc(NC3CCCC3)cc(-c3ccc(OC)cc3)n2)cc1 | inactive
Cc1cc(N2CCCC2=O)ccc1-c1ccc(C(=O)N2CCC(Oc3cccc(Cl)c3)CC2)cc1 | inactive
Cc1[nH]c2ccc(NS(C)(=O)=O)cc2c1C1CCN(CCC2CCN(C(=O)/C=C/c3ccc(Cl)c(Cl)c3)CC2)CC1 | inactive
O=[N+]([O-])c1ccc(Nc2nc(NN=Cc3ccc(-c4ccc([N+](=O)[O-])cc4)o3)nc(Nc3ccccc3)n2)cc1 | inactive
COc1cccc(Nc2nc(C)cc(NCc3ccc(-c4c(C)noc4C)cc3)n2)c1 | inactive
CC(C)CCNC(=O)[C@@H]1[C@H]2C(=O)N(C3CCCCC3)C(=O)[C@H]2[C@H]2C=C[C@@H]3C(c4ccc(C(C)(C)C)cc4)=NO[C@@H]3N21 | inactive
COc1ccc(-c2cccc(NC(=O)c3cccc(C#N)c3)c2)cc1CN1CCN(C)CC1 | inactive
COc1ccc2nccc(N3CCC(SCCNS(=O)(=O)c4ccc5c(c4)NC(=O)CS5)C3)c2n1 (stereo not given) | inactive
CC[C@H](C)CNC(=O)c1cncc(-c2cccc(CNCCCc3ccccc3)c2)c1 | inactive
Cn1c(NC2=NC3(c4ccccn4)N=C(Nc4nc5ccccc5n4C)NC3(c3ccccn3)N2)nc2ccccc21 (stereo not given) | inactive
Cc1cccc2[nH]c(-c3ccc(-c4cccc(CNCCN(C)C)c4)cc3)nc12 | inactive
CCn1nc(C(=O)NC2CCOc3ccccc32)c2ccccc2c1=O (stereo not given) | inactive
CC(Nc1ccnc2cc(Cl)ccc12)c1ccc(S(N)(=O)=O)cc1 (stereo not given) | inactive

These compounds were tested against Calcium-dependent protein kinase 4 (Plasmodium falciparum (isolate 3D7)) (UniProt Q8IBS5) (assay: PfCDPK4 kinase inhibitors, biochemical, TCAMS library (AID 1159588)). Details: recombinant PfCDPK4, Kinase-Glo ATP depletion luminescence.
Chain of Calcium-dependent protein kinase 4 (Plasmodium falciparum (isolate 3D7)) (Q8IBS5 whole entry, looked up): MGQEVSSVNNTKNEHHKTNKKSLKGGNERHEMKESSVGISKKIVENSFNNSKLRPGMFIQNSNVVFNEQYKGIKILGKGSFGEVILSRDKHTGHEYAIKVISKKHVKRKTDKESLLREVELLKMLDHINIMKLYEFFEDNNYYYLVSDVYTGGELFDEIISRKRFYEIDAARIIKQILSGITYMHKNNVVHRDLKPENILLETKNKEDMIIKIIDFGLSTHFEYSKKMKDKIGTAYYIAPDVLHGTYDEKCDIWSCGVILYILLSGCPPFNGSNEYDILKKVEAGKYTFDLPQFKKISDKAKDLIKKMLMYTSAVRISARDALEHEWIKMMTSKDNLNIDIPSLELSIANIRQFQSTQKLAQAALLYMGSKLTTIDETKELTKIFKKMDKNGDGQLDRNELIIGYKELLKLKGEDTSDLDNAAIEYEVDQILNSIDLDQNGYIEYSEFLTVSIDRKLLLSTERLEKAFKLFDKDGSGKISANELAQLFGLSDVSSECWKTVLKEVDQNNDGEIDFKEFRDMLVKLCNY

Compound | outcome
CCCCC(NCC)c1ccc(OCCOc2ccc(C(CCCC)NCC)cc2)cc1 (stereo not given) | inactive
CC(C)(C)c1ccc(CN2CCCCC(NC(=O)c3cc(-c4ccccc4Cl)cs3)C2)cc1 (stereo not given) | inactive
CN(C)Cc1cccc(-c2ccc(NC(=O)c3ccc4c(=O)n(CC5CCCO5)cnc4c3)cc2)c1 (stereo not given) | inactive
CC1CCN(CC[C@H]2CCCN2S(=O)(=O)c2cccc(NC(=O)c3ccc(-c4ccc(Cl)cc4)o3)c2)CC1 | inactive
CCOC(=O)C1=C(C)NC2=C(C(=O)CC(C)(C)C2)C1c1ccc(Cl)cc1 (stereo not given) | inactive
CCn1cnc2c(N3CCCS3(=O)=O)cc(C(=O)N[C@@H](Cc3ccccc3)[C@H](O)CNC(C)(C)c3cccc(C(F)(F)F)c3)cc21 | inactive
Cc1ccc2[nH]c(C3CCCNC3)c(-c3ccncc3)c2c1 (stereo not given) | inactive
COC(=O)[C@@H](NC(=O)[C@H](CC(C)C)Nc1ccc(C#N)c2ccccc12)c1ccc(O)cc1 | inactive
CCC(C)Oc1ccc(CCCON2C(N)=NC(N)=NC2(C)C)cc1 (stereo not given) | inactive
C[C@H]1CN(Cc2cccc(-c3cc(CNC(=O)c4cccc(CN5CCN(CCOc6ccccc6)CC5)c4)ccc3F)c2)CCN1 | inactive
O=C1CCCN1CCCNCc1cccc(-c2ccc(-c3nc4ccccc4[nH]3)s2)c1 | inactive
CC(=O)N[C@H](C(=O)Nc1cccc(-c2ccc(-c3nc4c(C)cccc4[nH]3)s2)c1)C(C)C | inactive
O=C(Cc1cccc(Cl)c1)Nc1cccc(-c2c[nH]c3nc(Nc4cccc(O)c4)ncc23)c1 | inactive
CC(C)CNC(=O)c1cncc(-c2ccc(CN3CCC(N4CCCC4)CC3)cc2)c1 | inactive
O=C(Nc1ccccc1Cc1ccccc1)c1ccccc1C(F)(F)F | inactive
CC(C)CCN1CCC(Oc2ccc(NC(=O)c3cccs3)cc2Cl)CC1 | inactive
CNC(=O)c1cnc(Nc2ccc(N3CCN(C)CC3)c(C)c2)nc1NC | inactive
O=C(Nc1ccc(N2CCNCC2)nc1)c1oc(-c2ccccc2)nc1C(F)(F)F | inactive
Cc1ccc2nc(C)cc(NN=Cc3ccc([N+](=O)[O-])cc3)c2c1 | inactive
CN1CCN(CCCN(Cc2csc(-c3ccc(CNCc4ccccc4)cc3)n2)C(=O)Nc2ccc3ccccc3c2)CC1 | inactive

Compound | outcome
CCOc1ccccc1N1CCN(CCCNC(=O)/C(=C/C=C/c2cc3cc(Cl)c(Cl)cc3[nH]2)OC)CC1 | inactive
CC(O)C1CCCCN1C(=O)c1cccc(-c2cccc(-c3nc4ccc(F)cc4[nH]3)c2)c1 (stereo not given) | inactive
COc1cc(CN2CCC(NC(=O)[C@H](Cc3ccccc3)NC(=O)Nc3ccc(Oc4ccccc4)cc3)C2)ccc1O (stereo not given in full) | inactive
COc1ccc(CNC2CCCC2)cc1-c1ccc(S(=O)(=O)NCCN2CCCC2)s1 | inactive
CS(=O)(=O)CCOCc1ccc(-c2ccc3ncnc(Nc4ccc(OCc5cccc(F)c5)c(Cl)c4)c3c2)o1 | inactive
Oc1ccc(Nc2ccnc3cc(Cl)ccc23)cc1 | inactive
CC[C@H]1CN(Cc2cccc(O)c2)CC[C@H]1CCCc1ccnc2ccc(O)cc12 | inactive
COc1ccc(Nc2nc(NC3CCCC3)cc(-c3ccc(OC)cc3)n2)cc1 | inactive
Cc1cc(N2CCCC2=O)ccc1-c1ccc(C(=O)N2CCC(Oc3cccc(Cl)c3)CC2)cc1 | inactive
Cc1[nH]c2ccc(NS(C)(=O)=O)cc2c1C1CCN(CCC2CCN(C(=O)/C=C/c3ccc(Cl)c(Cl)c3)CC2)CC1 | inactive
O=[N+]([O-])c1ccc(Nc2nc(NN=Cc3ccc(-c4ccc([N+](=O)[O-])cc4)o3)nc(Nc3ccccc3)n2)cc1 | inactive
COc1cccc(Nc2nc(C)cc(NCc3ccc(-c4c(C)noc4C)cc3)n2)c1 | inactive
CC(C)CCNC(=O)[C@@H]1[C@H]2C(=O)N(C3CCCCC3)C(=O)[C@H]2[C@H]2C=C[C@@H]3C(c4ccc(C(C)(C)C)cc4)=NO[C@@H]3N21 | inactive
COc1ccc(-c2cccc(NC(=O)c3cccc(C#N)c3)c2)cc1CN1CCN(C)CC1 | inactive
COc1ccc2nccc(N3CCC(SCCNS(=O)(=O)c4ccc5c(c4)NC(=O)CS5)C3)c2n1 (stereo not given) | inactive
CC[C@H](C)CNC(=O)c1cncc(-c2cccc(CNCCCc3ccccc3)c2)c1 | inactive
Cn1c(NC2=NC3(c4ccccn4)N=C(Nc4nc5ccccc5n4C)NC3(c3ccccn3)N2)nc2ccccc21 (stereo not given) | inactive
Cc1cccc2[nH]c(-c3ccc(-c4cccc(CNCCN(C)C)c4)cc3)nc12 | inactive
CCn1nc(C(=O)NC2CCOc3ccccc32)c2ccccc2c1=O (stereo not given) | inactive
CC(Nc1ccnc2cc(Cl)ccc12)c1ccc(S(N)(=O)=O)cc1 (stereo not given) | inactive
